Test results reported in PubChem BioAssay (NCI).
Compounds without any hit were thinned out: in the full panel of roughly 79,000, 15% have a hit. Unmarked numbers belong to inactive results. The source made the active and inactive calls. Rule as the data show it: active = growth inhibition above about 70%; inactive = the rest.

Experiments:
[1] = NCI Yeast Anticancer Drug Screen. Data for the rad50 strain (AID 155);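 also: 0% = growth of vehicle-only cultures of the same strain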; conditions: S. cerevisiae rad50 strain growth inhibition, hits give high values
Summary of the method: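 Inhibition values express reduced yeast growth in compound-treated cultures relative to vehicle-treated controls.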

[2] = NCI Yeast Anticancer Drug Screen. Data for the mec2-1 strain (AID 157); conditions: S. cerevisiae mec2-1 strain, hits give high values
Summary of the method: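 Readout is yeast growth inhibition, normalised to vehicle-treated controls, in the mec2-1 strain exposed to compound.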

[3] = NCI Yeast Anticancer Drug Screen. Data for the sgs1 mgt1 strain (AID 161);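 also: 0% = growth of cultures given vehicle only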; conditions: S. cerevisiae sgs1 mgt1 strain, hits give high values
Summary of the method: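 Percent growth inhibition was derived by comparing compound-exposed mutant yeast with vehicle-exposed cultures. The strain carries alterations in DNA damage repair.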

[4] = NCI Yeast Anticancer Drug Screen. Data for the cln2 rad14 strain (AID 165);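 also: 0% = growth equal to vehicle treated cultures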; conditions: S. cerevisiae cln2 rad14 strain, hits give high values
Summary of the method: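 Relative to vehicle controls, growth inhibition of compound-treated cln2 rad14 yeast was recorded.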

[5] = NCI Yeast Anticancer Drug Screen. Data for the bub3 strain (AID 167); conditions: S. cerevisiae bub3 mutant strain, hits give high values
Summary of the method: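 Steps: expose the mutant yeast strain to compound; grow alongside vehicle-treated cultures; measure growth; express inhibition against the vehicle cultures.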

[6] = NCI Yeast Anticancer Drug Screen. Data for the mlh1 rad18 strain (AID 175); conditions: S. cerevisiae mlh1 rad18 strain growth inhibition, hits give high values
Summary of the method: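 Test agents were incubated with a yeast strain of defined genotype (DNA damage repair defect). Inhibition of growth was derived by comparison with vehicle-exposed cultures.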

[7] = at 5.0 µM (retest, dose inferred, filed as 0.5)
[8] = at 50.0 µM (retest, dose inferred, filed as 5.0)

SMILES	growth inhibition [1, 7]	growth inhibition [1, 8]	growth inhibition ([1]; at 50.0 µM)	growth inhibition [2, 7]	growth inhibition [2, 8]	growth inhibition ([2]; at 50.0 µM)	growth inhibition [3, 7]	growth inhibition [3, 8]	growth inhibition ([3]; at 50.0 µM)	growth inhibition [4, 7]	growth inhibition [4, 8]	growth inhibition ([4]; at 50.0 µM)	growth inhibition [5, 7]	growth inhibition [5, 8]	growth inhibition ([5]; at 50.0 µM)	growth inhibition [6, 7]	growth inhibition [6, 8]	growth inhibition ([6]; at 50.0 µM)
Cc1[nH]nc(C(F)(F)F)c1N=NN1CCC(C(N)=O)CC1	49%	99% (active)	99.5% (active)	77% (active)	100% (active)	99.5% (active)	83% (active)	99% (active)	99.5% (active)	36%	99% (active)	99.5% (active)	27%	99% (active)	99.5% (active)	75% (active)	99% (active)	99.5% (active)
O=P1(O)c2ccccc2CS(=O)(=O)Cc2ccccc21	34%	31%	21.4%	21%	24%	-11.1%	26%	53%	-24.2%	16%	29%	-13.2%	16%	46%	-19.8%	35%	43%	-42.8%
O=C1C(Br)CCC1(c1ccccc1)c1ccccc1 (configuration not stated)	5%	91% (active)	97% (active)	6%	93% (active)	97.2% (active)	4%	97% (active)	98% (active)	4%	78% (active)	78.8% (active)	-10%	94% (active)	95.7% (active)	3%	96% (active)	98.2% (active)
CC/C(=C(\CC)c1ccc(O)c(CN(CCO)CCO)c1)c1ccc(O)cc1	-3%	11%	36.9%	-1%	5%	22.2%	-2%	28%	69.2%	0%	-1%	0.6%	-5%	25%	12.5%	-2%	33%	73.6% (active)
O=[N+]([O-])/C(C=Nc1ccccc1)=C/Nc1ccccc1	-17%	51%	71.5% (active)	-10%	33%	67.3%	2%	46%	83.5% (active)	-6%	48%	37.5%	16%	73% (active)	31.6%	-15%	83% (active)	76.6% (active)
CC(NC(=O)C(Cc1ccccc1)NC(=O)c1ccc[n+](Cc2ccccc2)c1)C(N)=O (configuration not stated)	0%	-5%	0.65%	0%	-2%	-3.05%	-1%	3%	-9.9%	0%	-1%	-4.7%	1%	-11%	-1.9%	-1%	-2%	28.1%
CCN(CC)C1Oc2cc3c(cc2C(c2ccc(OC)cc2)C1C)OCO3 (configuration not stated)	2%	96% (active)	82.3% (active)	-38%	96% (active)	77.5% (active)	-48%	95% (active)	89.3% (active)	1%	95% (active)	81% (active)	-34%	98% (active)	84.5% (active)	-14%	97% (active)	85.3% (active)
O=C1/C(=C\c2ccc(Cl)cc2)SC2SC=C(c3ccc([N+](=O)[O-])cc3)N12 (configuration not stated)	0%	86% (active)	98.3% (active)	2%	94% (active)	98.9% (active)	-4%	92% (active)	99.2% (active)	-20%	86% (active)	98% (active)	-7%	86% (active)	86.8% (active)	5%	92% (active)	98.6% (active)
NC(=S)C(=S)N/C=C(/c1ccc(Cl)cc1)S(=O)(=O)Cc1ccc(Cl)cc1	1%	98% (active)	97.3% (active)	-17%	99% (active)	96.2% (active)	-3%	98% (active)	96.8% (active)	-19%	97% (active)	94.8% (active)	21%	98% (active)	96.7% (active)	4%	98% (active)	97.3% (active)
COc1ccc(-c2c3c(cc4cc5c(cc24)OCO5)C(=O)OC3)cc1OC	26%	96% (active)	92.5% (active)	30%	96% (active)	93.9% (active)	57%	96% (active)	93.7% (active)	16%	87% (active)	92.3% (active)	51%	97% (active)	92.3% (active)	62%	96% (active)	78.8% (active)
OCCCC(Sc1ccccc1)c1ccccc1 (configuration not stated)	-1%	25%	46.4%	-18%	13%	78.5% (active)	-15%	23%	67.2%	-1%	-1%	40.2%	-4%	3%	-0.25%	28%	23%	52.2%
O=S(=O)(C#Cc1ccccc1)c1ccccc1	12%	98% (active)	99.4% (active)	-11%	99% (active)	99.5% (active)	24%	99% (active)	99.4% (active)	7%	99% (active)	99.2% (active)	3%	98% (active)	99.1% (active)	16%	99% (active)	99% (active)
CC1=C(C(=O)Nc2ccccc2)C(c2cccc3ccccc23)C(C(=O)Nc2ccccc2)=C(C)N1	-2%	53%	71% (active)	-17%	51%	91% (active)	0%	41%	48.6%	-2%	64%	64.3%	-7%	53%	89% (active)	-4%	53%	58.7%
CCN(CC)c1ccc(NC(C(=O)c2ccc(Cl)cc2)c2ccc(Cl)cc2)cc1 (configuration not stated)	-7%	-10%	91.3% (active)	-2%	-10%	91.2% (active)	-6%	-9%	96.2% (active)	2%	-11%	93.3% (active)	-1%	8%	86.3% (active)	-2%	-8%	95.6% (active)
O=C(c1ccccc1)c1[nH]c2ccccc2c(=O)c1-c1ccc([N+](=O)[O-])cc1	-6%	96% (active)	97.6% (active)	-9%	98% (active)	97.5% (active)	-16%	98% (active)	98.3% (active)	-13%	97% (active)	97.6% (active)	-8%	96% (active)	97.5% (active)	3%	94% (active)	98.3% (active)
COc1ccc(OC)c2c1C=CC(Br)=CC2	33%	33%	55.1%	24%	24%	27%	26%	26%	45.5%	6%	6%	15.4%	19%	19%	40.8%	30%	30%	39.5%
CC(C)c1ccc(C(=O)C2CC2)cc1	-23%	0%	34.6%	-10%	-27%	42.9%	-12%	-14%	50.6%	9%	24%	40.5%	-29%	-20%	65.3%	-22%	-18%	21%
CCOC(=O)Nc1cc2c(c(N)n1)N=C(c1ccccc1)CN2	6%	34%	36.3%	-25%	35%	-3.7%	-13%	89% (active)	37.2%	11%	33%	17.9%	22%	80% (active)	47.1%	10%	52%	18.1%
COc1ccc(C(=O)[O][Sn]([c]2ccccc2)([c]2ccccc2)[c]2ccccc2)c(OC)c1OC	100% (active)	99% (active)	98.7% (active)	100% (active)	100% (active)	99.1% (active)	99% (active)	99% (active)	98.8% (active)	99% (active)	99% (active)	88.2% (active)	100% (active)	100% (active)	98.9% (active)	99% (active)	99% (active)	98.4% (active)
